# Results reported in the OligoGym collection.
# Columns and labels:
# Test in all cases: pooled miR-30 sensor sort-seq; sequence = guide strand
# Conditions in all cases: shRNA
# EIF3M = target: EIF3M
# ENAM = target: ENAM
# EPDR1 = target: EPDR1
# EPHA6 = target: EPHA6
# EPGN = target: EPGN
# EPHA8 = target: EPHA8
# EPHB3 = target: EPHB3
# Also: reference of the scale not given here.
sequence,measurement,setting,value
TTTTCTAACTTGATCCAGCTCA,sensor-assay potency score (higher = more potent),EIF3M,-0.0518
TTCAACATCTTTATCATCCTCC,sensor-assay potency score (higher = more potent),EIF3M,0.759
TACTGTTGAGAGTTTCTCCAGG,sensor-assay potency score (higher = more potent),ENAM,0.393
TCAATCTGAAACATCACTCCAT,sensor-assay potency score (higher = more potent),EPDR1,1.13
TAGAGGAATAATTACTTCCTAT,sensor-assay potency score (higher = more potent),EPDR1,-0.811
TATCAAGCAACACAACTTGGTT,sensor-assay potency score (higher = more potent),EPHA6,-0.642
TGCAGTAACTGTTATGATCTTC,sensor-assay potency score (higher = more potent),EPGN,-0.113
ATAACCAGTAAAACACCTGCAG,sensor-assay potency score (higher = more potent),EPGN,-0.113
TTAGGAGACAATAGTCTCCTGA,sensor-assay potency score (higher = more potent),EPDR1,-0.95
TTGGCTTGAATTTAATTCCGTG,sensor-assay potency score (higher = more potent),EPHA6,0.00331
ATTTCTTGTAGAAAACACGGAC,sensor-assay potency score (higher = more potent),EPHA6,-0.586
TATGTTGTCAGCTTGCTGGGCT,sensor-assay potency score (higher = more potent),EPGN,0.572
TACGAGGGAACTCTAGTCCTGG,sensor-assay potency score (higher = more potent),EPDR1,-0.607
TAGGATTCTCTAAACTGCCTTG,sensor-assay potency score (higher = more potent),EPDR1,-0.223
TTTCTCTAGCTCATGGTGGAAT,sensor-assay potency score (higher = more potent),EPGN,-1.09
TAACCAGTAAAACACCTGCAGA,sensor-assay potency score (higher = more potent),EPGN,-1.05
TTCCATTACATTACATACCTGG,sensor-assay potency score (higher = more potent),EPHA6,0.0947
TCCAGAGTCACTGATGTCCCAT,sensor-assay potency score (higher = more potent),EPHA8,-0.773
TTTCTTACAGATTACACTGTAT,sensor-assay potency score (higher = more potent),EPHA6,-0.425
TTTTCTGAGCTGCATCACGGGA,sensor-assay potency score (higher = more potent),EPHA6,-0.977
TTCTATGTTGTCAGCTTGCTGG,sensor-assay potency score (higher = more potent),EPGN,-0.845
ATTTTCTCGATGTGGATCCTAG,sensor-assay potency score (higher = more potent),EPHA8,-0.272
TAGCATTCACATCTTGACTAGT,sensor-assay potency score (higher = more potent),EPDR1,0.0481
TAGGATCTAGCTGACTTTCTGT,sensor-assay potency score (higher = more potent),EPDR1,0.667
TTGAATAAAAGATAGACTGATA,sensor-assay potency score (higher = more potent),EPGN,-0.413
TCTGTCTCTCCGTGTAGCCGGC,sensor-assay potency score (higher = more potent),EPHA8,-0.777
TACAGTTGTTGTATCAAGCAAC,sensor-assay potency score (higher = more potent),EPHA6,0.0165
TAAGAATCCACAGCATATGAAG,sensor-assay potency score (higher = more potent),EPGN,-1.16
TTTCATAAGAATCCACAGCATA,sensor-assay potency score (higher = more potent),EPGN,-0.859
TTGGAGGTGTTACAGTCACGGC,sensor-assay potency score (higher = more potent),EPGN,-1.5
TCTAGCTGACTTTCTGTCCGAC,sensor-assay potency score (higher = more potent),EPDR1,-0.0561
TTGCTGTCAACCAGGACGTTGC,sensor-assay potency score (higher = more potent),EPHA8,-1.32
TATTCAAATAATCTCTTGCAGG,sensor-assay potency score (higher = more potent),EPDR1,-0.781
AACCACTTAATAGTAATCCAAC,sensor-assay potency score (higher = more potent),EPGN,-1.22
TTCAGCTCGGAAATAACCCTTT,sensor-assay potency score (higher = more potent),EPHA6,-0.23
TGCATCTTCTCCTCGTCCGAGT,sensor-assay potency score (higher = more potent),EPHA8,-1.08
TACATCTTGGGTGTGTCCCGCT,sensor-assay potency score (higher = more potent),EPHA8,-0.241
TGTATCAAGCAACACAACTTGG,sensor-assay potency score (higher = more potent),EPHA6,-0.401
TATCACACTGTAGTTTATGGTA,sensor-assay potency score (higher = more potent),EPDR1,-0.596
TTTCTGACTGTAGCCACTGTAT,sensor-assay potency score (higher = more potent),EPHA6,-1.06
TTACAGATTACACTGTATGTGA,sensor-assay potency score (higher = more potent),EPHA6,0.175
TAGTCTCATATCCATCTCCAGC,sensor-assay potency score (higher = more potent),EPDR1,-1.45
TAGTACTTGATCTCATACTCCA,sensor-assay potency score (higher = more potent),EPHA8,-0.186
TGATAGTGCATCTTCTCCTCGT,sensor-assay potency score (higher = more potent),EPHA8,0.0465
TAATAGTAATCCAACACCAATC,sensor-assay potency score (higher = more potent),EPGN,-1.34
TTGTCATCACAGCGTGAGCAGG,sensor-assay potency score (higher = more potent),EPHB3,-1.61
TCCATTCTGATAGTGCATCTTC,sensor-assay potency score (higher = more potent),EPHA8,-0.518
TCGATTTTGAGGAACTGGCTTT,sensor-assay potency score (higher = more potent),EPHA8,-0.582
TTGTGGTCTCAAACTCGGCAGG,sensor-assay potency score (higher = more potent),EPHB3,-1.08
TTGCAGTAGAGCTTGAGTGGCA,sensor-assay potency score (higher = more potent),EPHB3,-0.145
TGCATGATGGTGAACTGCCCGT,sensor-assay potency score (higher = more potent),EPHA8,-1.1
TACTGCTGCAGCTTCTCCGTGT,sensor-assay potency score (higher = more potent),EPHB3,0.38
TCGTAGTCCAGGATGACTCCGT,sensor-assay potency score (higher = more potent),EPHB3,-0.375
TGAGGTTTCATTCACATTGGAG,sensor-assay potency score (higher = more potent),EPHB3,-0.889
TACTTCATCTCGTAGTCCAGGA,sensor-assay potency score (higher = more potent),EPHB3,-0.409
TAGCCGGCACTGCACACGCATT,sensor-assay potency score (higher = more potent),EPHA8,-1.71
AACTGGTGTAGGTAGGATCGGA,sensor-assay potency score (higher = more potent),EPHB3,-0.385
TTACACACCTGGTATGTGCGGA,sensor-assay potency score (higher = more potent),EPHB3,0.227
ATCGAGGACACTGACAATCTGG,sensor-assay potency score (higher = more potent),EPHA8,-0.163
ATGAGCGTCAGGCAGATCCAGA,sensor-assay potency score (higher = more potent),EPHA8,-1.66
